Data from the supplement of paper PMC10849652.
The full data set covers some 7,900 targets. This sample favours those with a hit. About 0.6% of all pairs of compound and target were hits. A number with no mark means an inactive call.

How the values were obtained:
Experiment in all cases: log2 fold change, soluble protein after heating vs DMSO (PISA); higher = thermal stabilisation; K562 cells, 10 uM, 30 min; active = over 0.2 and 3.5 SD of the protein, either way, in both replicates (recomputed)
[1] = compound: NC(=O)Nc1cc(-c2cccc(F)c2)sc1C(=O)N[C@H]1CCCNC1
How it was run: (§1)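 K562 cells (2×10^6 cells/mL) were treated with 10 μM compound for 30 min, and aliquots were heated for 3 min over 48°C-58°C. Pooled aliquots were extracted in PBS with 0.5% NP-40 at 4°C, and the supernatant after 21,000xg for 90 min was measured by TMTpro 16plex LC-MS/MS with channel sums equalised. Reported thermal stability, relative to control samples and from duplicates, is a log2 fold change.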

[2] = compound: NC(=O)c1cnc(N[C@@H]2CCCC[C@@H]2N)nc1Nc1cccc(-n2nccn2)c1
How it was run: as §1

[3] = compound: NC1(c2ccc(-c3nc4ccn5c(=O)[nH]nc5c4cc3-c3ccccc3)cc2)CCC1
How it was run: as §1

[4] = compound: NCC(=O)Nc1ccc(-n2nc(C(F)(F)F)cc2-c2ccc3c(ccc4ccccc43)c2)cc1
How it was run: as §1

[5] = compound: Nc1ccccc1NC(=O)c1ccc(CNC(=O)OCc2cccnc2)cc1 [entinostat]
How it was run: as §1

[6] = compound: O=C(CCCCCCC(=O)Nc1ccccc1)NO [vorinostat]
How it was run: as §1

[7] = compound: O=C(CCCCCCNC(=O)c1cnc(N(c2ccccc2)c2ccccc2Cl)nc1)NO [citarinostat]
How it was run: as §1

[8] = compound: O=C(O)c1ccc2c(c1)nc(Nc1cccc(Cl)c1)c1ccncc12 [silmitasertib]
How it was run: as §1

[9] = compound: O=C1NC(=O)C(c2cnc3ccccn23)=C1c1cn2c3c(cc(F)cc13)CN(C(=O)N1CCCCC1)CC2
How it was run: as §1

[10] = compound: c1cc(OCCN2CCCCC2)cc(-c2n[nH]c3ccc(-c4nnc[nH]4)cc23)c1
How it was run: as §1

UniProt O15213, sequence (O15213 whole entry, looked up): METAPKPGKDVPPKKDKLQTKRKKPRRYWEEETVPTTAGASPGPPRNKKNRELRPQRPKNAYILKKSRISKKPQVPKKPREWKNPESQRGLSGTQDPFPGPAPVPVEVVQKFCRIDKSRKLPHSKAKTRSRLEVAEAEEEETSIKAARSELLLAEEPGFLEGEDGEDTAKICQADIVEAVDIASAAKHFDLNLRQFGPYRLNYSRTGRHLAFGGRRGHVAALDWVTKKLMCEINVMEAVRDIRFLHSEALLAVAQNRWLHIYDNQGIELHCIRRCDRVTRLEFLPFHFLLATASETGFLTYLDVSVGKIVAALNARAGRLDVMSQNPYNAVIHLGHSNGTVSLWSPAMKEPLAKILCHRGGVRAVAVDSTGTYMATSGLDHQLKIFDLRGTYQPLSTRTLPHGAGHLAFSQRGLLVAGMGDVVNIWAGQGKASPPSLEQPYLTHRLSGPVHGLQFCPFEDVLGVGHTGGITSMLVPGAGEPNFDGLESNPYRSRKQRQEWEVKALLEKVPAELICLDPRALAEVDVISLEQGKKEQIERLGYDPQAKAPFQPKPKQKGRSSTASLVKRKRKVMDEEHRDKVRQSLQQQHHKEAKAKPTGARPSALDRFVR
UniProt Q9NX61, sequence (Q9NX61 whole entry, looked up): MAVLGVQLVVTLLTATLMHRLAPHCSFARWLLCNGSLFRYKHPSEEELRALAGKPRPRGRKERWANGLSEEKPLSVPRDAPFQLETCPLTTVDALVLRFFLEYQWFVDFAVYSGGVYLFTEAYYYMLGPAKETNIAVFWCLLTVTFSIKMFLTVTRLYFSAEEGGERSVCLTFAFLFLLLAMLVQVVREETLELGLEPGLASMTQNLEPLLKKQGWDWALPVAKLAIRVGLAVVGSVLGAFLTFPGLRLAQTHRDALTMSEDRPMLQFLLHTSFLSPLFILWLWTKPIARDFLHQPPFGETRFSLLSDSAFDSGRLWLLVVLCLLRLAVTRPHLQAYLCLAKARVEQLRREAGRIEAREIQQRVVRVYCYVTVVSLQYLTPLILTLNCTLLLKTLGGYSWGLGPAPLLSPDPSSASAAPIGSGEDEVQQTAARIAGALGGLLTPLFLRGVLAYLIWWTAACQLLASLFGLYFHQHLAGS
UniProt O95379, sequence (O95379 whole entry, looked up): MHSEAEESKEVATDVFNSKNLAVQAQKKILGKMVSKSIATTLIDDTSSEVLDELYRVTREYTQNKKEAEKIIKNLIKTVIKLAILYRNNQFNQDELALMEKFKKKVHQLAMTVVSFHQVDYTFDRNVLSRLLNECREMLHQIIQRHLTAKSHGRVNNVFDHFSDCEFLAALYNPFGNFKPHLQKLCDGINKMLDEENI
UniProt Q70CQ2, sequence (Q70CQ2 whole entry, looked up): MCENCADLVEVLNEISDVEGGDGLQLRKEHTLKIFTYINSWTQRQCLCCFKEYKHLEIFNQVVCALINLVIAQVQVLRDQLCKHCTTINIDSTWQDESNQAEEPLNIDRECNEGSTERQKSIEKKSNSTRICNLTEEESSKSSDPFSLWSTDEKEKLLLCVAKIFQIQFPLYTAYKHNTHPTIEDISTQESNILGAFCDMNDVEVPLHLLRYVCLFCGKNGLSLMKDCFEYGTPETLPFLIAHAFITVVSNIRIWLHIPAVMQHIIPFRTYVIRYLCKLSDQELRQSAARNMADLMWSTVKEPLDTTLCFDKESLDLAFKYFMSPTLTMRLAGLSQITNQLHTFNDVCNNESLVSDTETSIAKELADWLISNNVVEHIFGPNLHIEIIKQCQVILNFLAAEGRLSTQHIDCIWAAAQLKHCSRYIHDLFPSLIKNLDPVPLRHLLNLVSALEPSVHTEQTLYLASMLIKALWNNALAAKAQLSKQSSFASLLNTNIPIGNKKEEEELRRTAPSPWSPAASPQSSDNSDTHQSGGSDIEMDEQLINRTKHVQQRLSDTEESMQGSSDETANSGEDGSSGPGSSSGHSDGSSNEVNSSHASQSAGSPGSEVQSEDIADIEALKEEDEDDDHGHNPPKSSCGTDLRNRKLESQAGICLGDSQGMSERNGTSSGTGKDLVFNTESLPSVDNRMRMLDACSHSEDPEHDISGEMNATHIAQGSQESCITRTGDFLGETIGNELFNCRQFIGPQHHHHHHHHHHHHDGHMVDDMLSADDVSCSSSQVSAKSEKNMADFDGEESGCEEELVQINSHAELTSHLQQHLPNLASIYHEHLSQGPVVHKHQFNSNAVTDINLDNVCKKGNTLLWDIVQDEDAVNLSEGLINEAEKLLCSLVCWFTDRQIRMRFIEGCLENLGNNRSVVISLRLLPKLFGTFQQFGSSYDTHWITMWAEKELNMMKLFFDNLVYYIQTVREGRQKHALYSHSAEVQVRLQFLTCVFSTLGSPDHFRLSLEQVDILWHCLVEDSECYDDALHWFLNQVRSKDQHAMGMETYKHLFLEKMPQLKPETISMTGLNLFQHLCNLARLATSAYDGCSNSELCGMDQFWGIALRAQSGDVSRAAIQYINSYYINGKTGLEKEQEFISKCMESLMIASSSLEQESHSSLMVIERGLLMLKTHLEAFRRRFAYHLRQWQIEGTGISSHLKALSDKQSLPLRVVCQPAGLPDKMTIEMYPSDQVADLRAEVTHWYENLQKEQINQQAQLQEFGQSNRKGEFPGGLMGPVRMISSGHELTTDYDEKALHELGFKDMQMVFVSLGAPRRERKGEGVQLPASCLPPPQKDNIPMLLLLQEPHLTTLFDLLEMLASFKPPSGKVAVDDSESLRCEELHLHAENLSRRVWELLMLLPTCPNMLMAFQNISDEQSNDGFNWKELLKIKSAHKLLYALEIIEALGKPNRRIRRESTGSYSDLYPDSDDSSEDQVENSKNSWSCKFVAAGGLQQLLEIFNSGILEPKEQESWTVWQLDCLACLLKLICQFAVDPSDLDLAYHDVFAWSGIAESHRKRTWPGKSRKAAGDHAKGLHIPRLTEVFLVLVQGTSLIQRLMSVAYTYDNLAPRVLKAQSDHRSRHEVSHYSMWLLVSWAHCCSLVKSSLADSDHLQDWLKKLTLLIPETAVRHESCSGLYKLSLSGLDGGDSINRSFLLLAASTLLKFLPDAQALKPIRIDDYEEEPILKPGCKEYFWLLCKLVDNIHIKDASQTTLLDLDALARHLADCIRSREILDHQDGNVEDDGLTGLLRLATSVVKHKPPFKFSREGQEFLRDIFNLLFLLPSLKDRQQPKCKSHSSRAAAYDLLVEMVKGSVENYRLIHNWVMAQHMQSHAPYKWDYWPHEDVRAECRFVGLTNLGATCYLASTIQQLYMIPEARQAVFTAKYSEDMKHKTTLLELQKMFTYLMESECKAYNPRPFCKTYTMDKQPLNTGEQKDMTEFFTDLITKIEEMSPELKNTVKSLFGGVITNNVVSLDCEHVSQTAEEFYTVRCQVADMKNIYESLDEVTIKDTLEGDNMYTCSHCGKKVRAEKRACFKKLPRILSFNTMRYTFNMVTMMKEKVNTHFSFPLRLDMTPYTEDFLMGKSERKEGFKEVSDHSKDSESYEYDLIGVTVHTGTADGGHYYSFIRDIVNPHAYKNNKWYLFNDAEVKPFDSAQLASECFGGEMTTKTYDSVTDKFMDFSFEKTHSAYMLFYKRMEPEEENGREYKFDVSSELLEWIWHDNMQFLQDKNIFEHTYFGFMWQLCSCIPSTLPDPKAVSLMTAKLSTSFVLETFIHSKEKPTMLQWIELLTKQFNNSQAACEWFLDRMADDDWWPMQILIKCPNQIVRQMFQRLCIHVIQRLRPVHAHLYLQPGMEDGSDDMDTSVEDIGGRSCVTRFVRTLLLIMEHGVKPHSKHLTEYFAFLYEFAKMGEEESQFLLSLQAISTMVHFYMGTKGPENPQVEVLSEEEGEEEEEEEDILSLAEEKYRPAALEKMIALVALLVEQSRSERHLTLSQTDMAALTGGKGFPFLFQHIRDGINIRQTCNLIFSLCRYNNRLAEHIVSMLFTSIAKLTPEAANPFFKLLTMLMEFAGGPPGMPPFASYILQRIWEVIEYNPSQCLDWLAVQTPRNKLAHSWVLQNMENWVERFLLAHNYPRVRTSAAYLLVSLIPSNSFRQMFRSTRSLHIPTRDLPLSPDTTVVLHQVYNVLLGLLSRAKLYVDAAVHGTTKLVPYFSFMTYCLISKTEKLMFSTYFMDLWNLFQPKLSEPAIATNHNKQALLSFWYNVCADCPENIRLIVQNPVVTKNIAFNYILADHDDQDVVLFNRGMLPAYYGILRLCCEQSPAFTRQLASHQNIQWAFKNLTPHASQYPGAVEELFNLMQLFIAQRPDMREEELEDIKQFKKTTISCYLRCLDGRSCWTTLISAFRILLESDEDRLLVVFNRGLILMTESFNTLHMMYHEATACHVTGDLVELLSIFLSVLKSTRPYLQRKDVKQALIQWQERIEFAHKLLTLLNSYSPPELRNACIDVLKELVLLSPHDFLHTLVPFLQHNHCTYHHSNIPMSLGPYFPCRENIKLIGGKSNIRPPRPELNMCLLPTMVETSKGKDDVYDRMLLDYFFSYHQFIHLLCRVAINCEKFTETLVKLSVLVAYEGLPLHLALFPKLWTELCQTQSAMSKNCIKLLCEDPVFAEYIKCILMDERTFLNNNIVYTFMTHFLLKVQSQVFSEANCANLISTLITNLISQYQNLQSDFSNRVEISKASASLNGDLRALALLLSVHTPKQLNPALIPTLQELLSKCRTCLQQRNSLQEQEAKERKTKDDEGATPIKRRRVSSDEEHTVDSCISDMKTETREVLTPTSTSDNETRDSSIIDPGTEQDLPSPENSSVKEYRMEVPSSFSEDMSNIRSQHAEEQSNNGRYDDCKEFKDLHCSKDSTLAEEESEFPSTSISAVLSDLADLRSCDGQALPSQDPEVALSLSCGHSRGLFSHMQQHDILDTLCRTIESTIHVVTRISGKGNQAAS
UniProt Q16763, sequence (Q16763 whole entry, looked up): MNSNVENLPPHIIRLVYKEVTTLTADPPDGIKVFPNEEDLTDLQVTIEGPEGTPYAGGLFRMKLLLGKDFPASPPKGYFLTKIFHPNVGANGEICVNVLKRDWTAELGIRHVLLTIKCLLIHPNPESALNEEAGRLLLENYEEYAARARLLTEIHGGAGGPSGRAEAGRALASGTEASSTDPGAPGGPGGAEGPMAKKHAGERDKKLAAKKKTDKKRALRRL

Target | log2 fold change [1] | log2 fold change [2] | log2 fold change [3] | log2 fold change [4] | log2 fold change [5] | log2 fold change [6] | log2 fold change [7] | log2 fold change [8] | log2 fold change [9] | log2 fold change [10]
TMEM164 (UniProt Q5U3C3) | 0.129 | -0.138 | -0.006 | -0.248 | -0.112 | 0.139 | 0.087 | 0.01 | -0.004 | -0.268
UBE2E3 (UniProt Q969T4) | -0.007 | -0.052 | -0.155 | -0.106 | 0.051 | 0.103 | 0.063 | -0.016 | 0.023 | -0.007
UBE2J1 (UniProt Q9Y385) | 0.031 | -0.038 | 0.07 | 0.017 | -0.077 | -0.019 | 0.041 | 0.042 | -0.375 (active) | -0.09
TRAPPC11 (UniProt Q7Z392) | -0.033 | -0.11 | -0.187 | 0.007 | 0.011 | 0.012 | -0.006 | 0.044 | -0.036 | -0.053
WASHC2A (UniProt Q641Q2) | -0.013 | -0.012 | -0.159 | 0.021 | -0.038 | 0.024 | -0.035 | 0.072 | 0.016 | -0.056
TPM2 (UniProt P07951) | 0.119 | 0.081 | 0.157 | 0.201 | 0.077 | -0.077 | 0.103 | -0.07 | 0.162 | 0.171
TMEM9B (UniProt Q9NQ34) | -0.025 | 0.004 | -0.093 | -0.111 | 0.025 | 0.051 | 0.023 | 0.038 | 0.043 | -0.121
WDR46 (UniProt O15213) | 0.098 | 0.083 | 0.253 | 0.177 | -0.027 | -0.042 | -0.139 | 0.173 | 0.257 | -0.143
VTI1B (UniProt Q9UEU0) | 0.023 | -0.006 | -0.084 | -0.054 | -0.031 | -0.035 | -0.001 | 0.114 | 0.054 | -0.03
TNPO3 (UniProt Q9Y5L0) | 0.026 | -0.018 | -0.221 (active) | -0.024 | 0.049 | 0.076 | 0.058 | -0.024 | -0.06 | -0.059
UBE2S (UniProt Q16763) | -0.04 | -0.043 | -0.033 | -0.086 | -0.026 | 0.002 | 0.072 | 0.069 | -0.106 | -0.032
WASH2P (UniProt Q6VEQ5) | 0.067 | -0.088 | -0.314 (active) | 0.02 | 0.028 | -0.016 | 0.029 | 0.06 | 0.092 | -0.045
VPS33B (UniProt Q9H267) | -0.013 | -0.154 | -0.118 | -0.018 | 0.094 | 0.072 | 0.076 | -0.011 | 0.017 | -0.057
TYW1 (UniProt Q9NV66) | -0.022 | 0.05 | 0.004 | 0.013 | 0.028 | -0.056 | 0.053 | 0.039 | -0.141 | -0.007
TMEM161A (UniProt Q9NX61) | 0.043 | 0.012 | -0.132 | -0.101 | 0.049 | 0.006 | 0.083 | -0.023 | -0.009 | -0.098
XRCC6 (UniProt P12956) | -0.064 | -0.143 | -0.139 | -0.08 | 0.098 | 0.134 | 0.107 | 0.026 | -0.119 | -0.049
TRAM1 (UniProt Q15629) | -0.104 | -0.073 | -0.162 | -0.196 | -0.075 | 0.034 | -0.083 | 0.066 | 0.025 | -0.021
USP34 (UniProt Q70CQ2) | 0.012 | -0.08 | -0.131 | -0.02 | 0.024 | 0.118 | 0.123 | 0.045 | -0.008 | -0.074
USP3 (UniProt Q9Y6I4) | 0.039 | 0.016 | -0.218 | -0.115 | -0.037 | 0.092 | 0.102 | 0.019 | -0.066 | -0.014
TRABD (UniProt Q9H4I3) | 0.008 | -0.006 | 0.1 | 0.157 | -0.022 | 0.009 | -0.014 | 0.188 | 0.055 | -0.026
TRAPPC2L (UniProt Q9UL33) | 0.005 | -0.025 | -0.126 | 0.054 | 0.008 | 0.068 | 0.031 | 0.037 | -0.047 | -0.099
WDR4 (UniProt P57081) | -0.094 | 0.021 | -0.089 | -0.003 | -0.04 | -0.009 | 0.046 | -0.038 | -0.161 | -0.011
VPS28 (UniProt Q9UK41) | -0.059 | -0.079 | -0.177 | -0.055 | 0.064 | 0.052 | 0.122 | 0.058 | -0.001 | -0.012
TNPO2 (UniProt O14787) | 0.015 | -0.174 | -0.268 | -0.054 | 0.064 | -0.008 | 0.047 | 0.059 | -0.04 | -0.124
TNFAIP8 isoform 4 (UniProt O95379) | -0.032 | -0.091 | -0.061 | 0.029 | 0.018 | 0.207 (active) | 0.012 | 0.147 | -0.073 | 0.087
UBE3D (UniProt Q7Z6J8) | -0.019 | 0.012 | -0.004 | 0.027 | 0.074 | 0.056 | 0.012 | 0.067 | -0.032 | -0.164
WDR61 (UniProt Q9GZS3) | -0.013 | -0.058 | -0.102 | -0.069 | -0.052 | 0 | 0.028 | -0.005 | -0.045 | -0.057
UTP3 (UniProt Q9NQZ2) | 0.093 | 0.074 | 0.286 | 0.087 | -0.019 | -0.06 | -0.107 | 0.095 | 0.103 | -0.41
TMEM214 (UniProt Q6NUQ4) | -0.01 | 0.049 | -0.003 | 0.022 | 0.003 | 0.047 | -0.01 | 0.006 | 0.02 | -0.022
TRMT2A (UniProt Q8IZ69) | -0.031 | -0.128 | -0.091 | -0.003 | 0.022 | 0.03 | -0.03 | -0.003 | 0.018 | -0.062
